PubChem BioAssay (NCATS)
Inconclusive results are not listed. Calls of active or inactive are those of the source. Unless noted, calls come from the whole dose curve; as a rule, active = well fitted curve in the direction sought with a large enough effect; inconclusive = small, poorly fitted or top-dose-only effect, or another doubt; inactive = no such curve, though single readings can be large; an effect the other way counts as inactive or inconclusive.

Legend:
[1] = qHTS to identify inhibitors of the type 1 interferon - major histocompatibility complex class I in skeletal muscle: primary screen against the NCATS Pharmaceutical Collection (AID 1347407);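 note: luminescence of HiBiT knocked into endogenous HLA-B as interferon-induced MHC class I level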; note: potency is the fitted concentration of half-maximal effect
Procedure, shortened: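 HLA-B HiBiT myoblasts, dexamethasone-free growth medium + 4 ng/ml IFN-b; compounds pinned 1 h after seeding, […] from 46 uM; 24 h, 37 C, 5% CO2; lytic HiBiT detection, 10 min RT, luminescence.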

[2] = biological target: Protein phosphatase 1D (Homo sapiens) (UniProt O15297); test: Rhodamine-PBP qHTS Assay for Modulators of WT P53-Induced Phosphatase 1 (WIP1) (AID 1347425)
Procedure, shortened: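 Read-out: Rhodamine-PBP fluorescence (ex 525/em 598 nm) for released Pi, read each minute for 11 min after adding 10 uM VEPPL-pS-QETFS; signal taken as f1 minus pre-substrate f0. Enzyme 5 nM WIP1 with 1 hr room-temperature compound preincubation.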

[3] = Primary qHTS for inhibitors of La Crosse Virus (LACV) - induced cell death in SH-SY5Y cells (AID 1508616);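 note: top concentration of the series differs between compounds; higher means more rescue of cells from virus-induced death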
Procedure, shortened: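 Screening measures cell viability in LACV-infected SH-SY5Y cultures. Compound was added before virus (0.01 MOI), and ATP was detected by luminescence 6 days later.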

[4] = A High-Content qHTS Against Drug Library for the Identification of Small Molecules that Inhibit DYT1 Early Onset Primary Dystonia-Associated Cell Pathology (AID 1645839; calls by dose curve; note: potency is the fitted concentration of half-maximal effect)
Procedure, shortened: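 Induced EGFP-delE TorsinA cells are imaged after 48 h of compound treatment. Punctate fusion-protein distribution gives the %pathology value, while nuclei counts flag toxicity. Wild-type EGFP-hTOR1A cells define the normal pattern.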

[5] = biological target: Cytochrome P450 2D6 (Homo sapiens) (UniProt P10635); test: Cytochrome P450 family 2 subfamily D member 6 (CYP2D6) small molecule antagonists: luciferase biochemical (cell-free) qHTS assay (AID 1645840; active = well fitted curve in the direction sought with a large enough effect in the repeat runs; an effect the other way counts as inactive or inconclusive; note: nearly all actives have a fitted effect of over 55% in size; note: potency is the fitted concentration of half-maximal effect)
Procedure, shortened: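 P450-Glo CYP2D6 system: proluciferin substrate converted by enzyme to luciferin, read by luminescence proportional to activity. Enzyme-substrate mix with compound 10 min at room temperature, then NADPH regeneration 1 h before detection reagent.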

[6] = biological target: Protein phosphatase 1D (Homo sapiens) (UniProt O15297); test: RapidFire Mass Spectrometry qHTS Assay for Modulators of WT P53-Induced Phosphatase 1 (WIP1) (AID 1347424);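 note: amount of dephosphorylated VEPPL-S-QETFS peptide product formed by WIP1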; note: potency is the fitted concentration of half-maximal effect
Procedure, shortened: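 Mass-spectrometric measurement of dephosphorylated peptide after a 5 min room-temperature reaction of 10 nM WIP1 with 2 uM phosphopeptide, following 1 h compound preincubation in 30 mM MgCl2 buffer.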

[7] = Primary qHTS for inhibitors of nuclear receptor binding SET domain protein 2 (NSD2) in an isogenic RCH-ACV NSD2 p.E1099K mutant (9B) (AID 1645876); note: nearly all actives have a fitted effect of over 70% in size; note: potency is the fitted concentration of half-maximal effect
[8] = Primary qHTS for small molecule stabilizers of the endoplasmic reticulum resident proteome: Secreted ER Calcium Modulated Protein (SERCaMP) assay (AID 1508630)
Procedure, shortened: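 The SH-SY5Y reporter protocol was run at 3 concentrations up to 38.3 uM (primary) or 11 concentrations (follow-up): 16 h compound, 100 nM thapsigargin for 4 h, then extracellular luciferase luminescence.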

[9] = biological target: Calcium and integrin-binding protein 1 (Homo sapiens) (UniProt Q99828); test: Primary qHTS for Identification of Calcium Integrin Binding Protein 1 (CIB1) Competitor (AID 1508620);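 note: GST tagged CIB1 binding a fluorescein labelled alphaIIb integrin peptide tracer; top concentration of the series differs between compounds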
Procedure, shortened: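 Fluorescence polarization competition: CIB1-GST (1 uM final) preincubated with compound 15 min at room temperature, then FITC-labeled alphaIIb peptide (100 nM final) added for another 15 min. Polarization read at Ex 480/Em 540.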

[10] = biological target: Calcium and integrin-binding protein 1 (Homo sapiens) (UniProt Q99828); test: Confirmatory qHTS for Identification of Calcium Integrin Binding Protein 1 (CIB1) Competitor (AID 1508617); conditions: CIB1 binding competition assay, biochemical qHTS; note: potency is the fitted concentration of half-maximal effect; nearly all actives have a fitted effect of over 65% in size
Procedure, shortened: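 Fluorescence polarization competition: CIB1-GST (1 uM final) in 5 mM HEPES pH 7.4, 125 mM NaCl, 5 mM CaCl2, 0.01% Tween20 preincubated 15 min RT with compound (up to 114 uM), then FITC-alphaIIb peptide (100 nM) added, 15 min RT.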

[11] = biological target: Cytochrome P450 2C9 (Homo sapiens) (UniProt P11712); test: Cytochrome P450 family 2 subfamily C member 9 (CYP2C9) small molecule antagonists: luciferase biochemical (cell-free) qHTS assay (AID 1645842; active = well fitted curve in the direction sought with a large enough effect in the repeat runs; an effect the other way counts as inactive or inconclusive; note: nearly all actives have a fitted effect of over 55% in size; note: potency is the fitted concentration of half-maximal effect)
Procedure, shortened: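 P450-Glo CYP2C9 system: proluciferin substrate with enzyme in mix containing 0.4% BSA, 10 min at room temperature, then NADPH regeneration solution added and incubated 1 h at 37C. Detection reagent stopped reaction; luminescence read after 20 min as RLU.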

[12] = qHTS for inhibitors of adenylyl cyclases using a fission yeast platform: a pilot screen against the NCATS LOPAC library (AID 1347410)
Procedure, shortened: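 Read-out: fbp1-GFP fluorescence by laser scanning cytometry (488 nm laser), a gain of signal when AC/cAMP-PKA signalling is inhibited. Strain CHP2027 expressing AC9, GNAS and PDE4D2; compounds at up to 57 µM; 18 h, 30C.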

[13] = biological target: Cytochrome P450 3A4 (Homo sapiens) (UniProt P08684); test: Cytochrome P450 family 3 subfamily A member 4 (CYP3A4) small molecule antagonists: luciferase qHTS assay (AID 1645841; active = well fitted curve in the direction sought with a large enough effect in the repeat runs; an effect the other way counts as inactive or inconclusive; note: nearly all actives have a fitted effect of over 45% in size)
Procedure, shortened: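 P450-Glo CYP3A4 enzyme with proluciferin substrate was preincubated with DMSO-dissolved compounds for 10 min at room temperature. NADPH regeneration solution started a 1 h reaction. Detection reagent stopped it, and luminescence was read after 20 min.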

Measured: Potency

Chain of Calcium and integrin-binding protein 1 (Homo sapiens) (Q99828 whole entry, looked up): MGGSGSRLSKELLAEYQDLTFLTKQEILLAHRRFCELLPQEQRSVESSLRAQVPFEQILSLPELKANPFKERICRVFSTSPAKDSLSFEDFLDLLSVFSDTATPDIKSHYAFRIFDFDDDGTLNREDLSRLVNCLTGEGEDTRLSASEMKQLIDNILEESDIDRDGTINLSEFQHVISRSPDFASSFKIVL
Chain of Cytochrome P450 2D6 (Homo sapiens) (P10635 whole entry, looked up): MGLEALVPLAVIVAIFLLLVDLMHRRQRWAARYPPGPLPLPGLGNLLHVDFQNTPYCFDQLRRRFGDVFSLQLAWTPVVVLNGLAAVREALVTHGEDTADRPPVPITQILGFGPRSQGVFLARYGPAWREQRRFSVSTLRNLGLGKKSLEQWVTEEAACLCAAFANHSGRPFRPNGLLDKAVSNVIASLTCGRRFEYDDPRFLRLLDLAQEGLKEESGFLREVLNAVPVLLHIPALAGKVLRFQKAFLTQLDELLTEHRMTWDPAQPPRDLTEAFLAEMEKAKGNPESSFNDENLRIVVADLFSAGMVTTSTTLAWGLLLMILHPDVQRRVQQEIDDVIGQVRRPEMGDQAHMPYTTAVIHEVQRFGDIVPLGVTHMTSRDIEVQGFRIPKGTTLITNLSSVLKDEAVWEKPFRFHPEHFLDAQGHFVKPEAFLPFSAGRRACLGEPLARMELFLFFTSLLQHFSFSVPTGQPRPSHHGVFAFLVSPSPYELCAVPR
Chain of Protein phosphatase 1D (Homo sapiens) (O15297 whole entry, looked up): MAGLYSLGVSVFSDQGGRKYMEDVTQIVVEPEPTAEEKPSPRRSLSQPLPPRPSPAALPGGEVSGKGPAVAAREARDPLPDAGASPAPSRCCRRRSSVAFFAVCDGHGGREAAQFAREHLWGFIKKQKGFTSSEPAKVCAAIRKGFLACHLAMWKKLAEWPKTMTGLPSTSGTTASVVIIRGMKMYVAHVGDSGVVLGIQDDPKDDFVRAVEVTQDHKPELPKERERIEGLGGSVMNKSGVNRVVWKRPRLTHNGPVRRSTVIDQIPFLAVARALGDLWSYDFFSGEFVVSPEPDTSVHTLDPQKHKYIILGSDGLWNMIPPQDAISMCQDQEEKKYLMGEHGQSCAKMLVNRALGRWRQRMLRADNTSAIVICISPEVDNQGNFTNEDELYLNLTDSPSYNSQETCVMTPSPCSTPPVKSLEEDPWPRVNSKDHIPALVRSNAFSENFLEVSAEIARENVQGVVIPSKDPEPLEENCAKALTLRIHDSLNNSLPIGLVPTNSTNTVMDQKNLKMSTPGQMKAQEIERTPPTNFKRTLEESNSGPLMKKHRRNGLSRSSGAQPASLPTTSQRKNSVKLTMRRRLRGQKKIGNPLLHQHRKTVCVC
Chain of Cytochrome P450 2C9 (Homo sapiens) (P11712 whole entry, looked up): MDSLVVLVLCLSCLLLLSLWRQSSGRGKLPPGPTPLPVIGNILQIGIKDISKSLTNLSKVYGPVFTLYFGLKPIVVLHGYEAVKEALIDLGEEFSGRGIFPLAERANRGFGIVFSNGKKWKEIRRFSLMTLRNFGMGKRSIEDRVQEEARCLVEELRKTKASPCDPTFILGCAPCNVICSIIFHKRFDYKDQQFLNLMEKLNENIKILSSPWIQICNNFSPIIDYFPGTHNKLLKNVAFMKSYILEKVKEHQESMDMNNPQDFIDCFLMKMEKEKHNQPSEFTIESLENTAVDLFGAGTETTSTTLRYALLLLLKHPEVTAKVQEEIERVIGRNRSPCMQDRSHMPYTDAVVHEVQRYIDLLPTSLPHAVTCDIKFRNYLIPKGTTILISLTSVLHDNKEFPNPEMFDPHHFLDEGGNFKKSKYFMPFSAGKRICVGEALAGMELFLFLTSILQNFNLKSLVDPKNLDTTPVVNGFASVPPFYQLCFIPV
Chain of Cytochrome P450 3A4 (Homo sapiens) (P08684 whole entry, looked up): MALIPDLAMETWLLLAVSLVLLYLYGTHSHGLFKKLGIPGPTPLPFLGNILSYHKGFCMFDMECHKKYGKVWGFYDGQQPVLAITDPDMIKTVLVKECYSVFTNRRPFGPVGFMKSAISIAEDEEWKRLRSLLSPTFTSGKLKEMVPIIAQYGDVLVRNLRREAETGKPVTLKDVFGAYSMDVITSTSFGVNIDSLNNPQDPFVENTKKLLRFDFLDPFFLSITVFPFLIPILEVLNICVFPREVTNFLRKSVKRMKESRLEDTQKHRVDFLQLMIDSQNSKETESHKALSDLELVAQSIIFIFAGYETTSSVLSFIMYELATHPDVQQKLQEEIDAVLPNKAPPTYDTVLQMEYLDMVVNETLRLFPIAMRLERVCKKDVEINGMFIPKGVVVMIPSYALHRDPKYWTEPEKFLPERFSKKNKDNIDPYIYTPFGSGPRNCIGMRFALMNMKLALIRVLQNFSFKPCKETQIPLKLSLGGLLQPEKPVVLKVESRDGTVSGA

Nc1c(CC(=O)O)cccc1C(=O)c1ccc(Br)cc1
inactive: [1] | [2] | [3] | [4] | [5]

COc1cccc2c1C(=O)c1c(O)c3c(c(O)c1C2=O)C[C@@](O)(C(=O)CO)C[C@@H]3O[C@H]1C[C@H](N)[C@H](O[C@@H]2CCCCO2)[C@H](C)O1
inactive: [1] | [6] | [2] | [5]
active: [4] 10 µM | [7] 0.0067 µM

CC1(C)S[C@@H]2[C@H](NC(=O)[C@H](N)c3ccccc3)C(=O)N2[C@H]1C(=O)O
inactive: [1] | [6] | [2] | [3] | [4] | [5] | [7]

O=C(CS)Nc1ccccc1
inactive: [1] | [6] | [2] | [3] | [8] | [7]

NC(=O)C(c1ccccc1)(c1ccccc1)[C@@H]1CCN(CCc2ccc3c(c2)CCO3)C1
inactive: [1] | [6] | [2] | [3]
active: [5] 0.617 µM

Cc1cc(O)c2ccccc2c1O
inactive: [1] | [2] | [3] | [9] | [8]
active: [5] 11 µM

c1ccc2sc(SN3CCOCC3)nc2c1
inactive: [1] | [6] | [2] | [3] | [4] | [5] | [7]

Nc1ccc(O)c([N+](=O)[O-])c1
inactive: [1] | [3] | [4]
active: [6] 35.5 µM | [10] 50.1 µM | [5] 32.9 µM | [11] 21.8 µM

O=C1NCc2c1c1c3ccccc3[nH]c1c1[nH]c3ccccc3c21
inactive: [12]

CCCCCCCCCCCC(=O)[O][Sn]([CH2]CCC)([CH2]CCC)[O]C(=O)CCCCCCCCCCC
not listed: [2] | [8] | [10] | [12] | [13]
inactive: all other assays above

COC(=O)c1nc(Cl)c(Cl)nc1N
active: [1] 10.5 µM | [7] 0.0596 µM
inactive: [6] | [2] | [9] | [8] | [5]

Oc1c(Br)cc(Br)c2cccnc12
active: [4] 5.62 µM | [7] 3.76 µM
not listed: [3] | [9] | [10] | [12]
inactive: all other assays above

COc1cc2c3cc1Oc1cc(ccc1O)C[C@@H]1c4c(cc(OC)c(O)c4Oc4ccc(cc4)C[C@@H]3N(C)CC2)CC[N+]1(C)C
inactive: [1] | [6] | [2] | [3] | [4] | [5] | [7]

CCCCCCCCCCCCCCCCCC(=O)O
inactive: [1] | [6] | [2] | [3] | [4] | [7]

CC(=O)c1ccc(OCC(=O)N2CCCCC2)cc1
not listed: [8] | [9] | [10] | [12] | [13]
inactive: all other assays above

Nc1cc(-c2ccncc2)c[nH]c1=O
active: [6] 22.4 µM | [5] 12.3 µM | [11] 11 µM
inactive: [1] | [3] | [8] | [4] | [7]

O=Cc1ccc(O)c(O)c1O
inactive: [1] | [3] | [4] | [5]

N=C(N)N
not listed: [8] | [9] | [10] | [11] | [12]
inactive: all other assays above

C#C[C@]1(O)CC[C@H]2[C@@H]3CCc4cc(O)ccc4[C@H]3CC[C@@]21C
active: [7] 11.8 µM
inactive: [1] | [6] | [2] | [8] | [5]

Nc1ccc(O)c(C(=O)O)c1
inactive: [1] | [3] | [8] | [4] | [5]
active: [6] 17.8 µM
